About 2,000 (36%) of roughly 5,500 compounds were called active. About 18% were inconclusive and are not listed. Rule as the data show it: active = normalized growth mostly below about 0.91 (no sharp cut-off); inconclusive = no clear call, values can overlap the other calls; inactive = mostly above about 0.92. The list shows a part of the results.
Test: chemical genetic growth profiling, strain panel (AID 1159580);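 also: tested at 20 µM; growth read once vehicle control cultures reached saturation at 30 °C; 1 = growth at the plate median or of vehicle wells; lower values mean less growth of the strain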
Conditions: S. cerevisiae deletion strains, growth OD
[1] = locus YAR019C, strain CDC15, active compounds read low
[2] = locus YBL105C, strain PKC1, active compounds read low
[3] = locus YBR135W, strain CKS1, active compounds read low
[4] = locus YBR136W, strain MEC1, active compounds read low
[5] = locus YBR160W, strain CDC28, active compounds read low
[6] = locus YDL017W, strain CDC7, active compounds read low
[7] = locus YDL028C, strain MPS1, active compounds read low
[8] = locus YDL101C, strain DUN1, active compounds read low
[9] = locus YDL108W, strain KIN28, active compounds read low
[10] = locus YDL132W, strain cdc53, active compounds read low
[11] = locus YDL214C, strain PRR2, active compounds read low
[12] = locus YDR052C, strain DBF4, active compounds read low
[13] = locus YDR054C, strain cdc34, active compounds read low
[14] = locus YDR226W, strain ADK1, active compounds read low
[15] = locus YDR477W, strain SNF1, active compounds read low
[16] = locus YER123W, strain YCK3, active compounds read low
[17] = locus YER133W, strain GLC7, active compounds read low
[18] = locus YFL009W, strain cdc4, active compounds read low
[19] = locus YFL029C, strain CAK1, active compounds read low
[20] = locus YFR003C, strain YPI1, active compounds read low
[21] = locus YFR019W, strain FAB1, active compounds read low
[22] = locus YFR028C, strain CDC14, active compounds read low
[23] = locus YGR040W, strain KSS1, active compounds read low
[24] = locus YGR052W, strain FMP48, active compounds read low
[25] = locus YGR092W, strain DBF2, active compounds read low
[26] = locus YHR030C, strain SLT2, active compounds read low
[27] = locus YHR079C, strain IRE1, active compounds read low
[28] = locus YHR082C, strain KSP1, active compounds read low
[29] = locus YHR205W, strain SCH9, active compounds read low
[30] = locus YIL147C, strain SLN1, active compounds read low
[31] = locus YJL095W, strain BCK1, active compounds read low
[32] = locus YJL128C, strain PBS2, active compounds read low
[33] = locus YJL157C, strain FAR1, active compounds read low
[34] = locus YJR016C, strain ILV3, active compounds read low
[35] = locus YJR066W, strain TOR1 (second series), active compounds read low
[36] = locus YJR066W, strain TOR1, active compounds read low
[37] = locus YKL048C, strain ELM1, active compounds read low
[38] = locus YKL067W, strain YNK1, active compounds read low
[39] = locus YKL101W, strain HSL1, active compounds read low
[40] = locus YKL193C, strain SDS22, active compounds read low
[41] = locus YKL203C, strain TOR2, active compounds read low
[42] = locus YLR113W, strain HOG1, active compounds read low
[43] = locus YLR133W, strain CKI1, active compounds read low
[44] = locus YLR403W, strain SFP1, active compounds read low
[45] = locus YML070W, strain DAK1, active compounds read low
[46] = locus YMR001C, strain CDC5, active compounds read low
[47] = locus YMR205C, strain PFK2 (second series), active compounds read low
[48] = locus YMR277W, strain FCP1, active compounds read low
[49] = locus YNL006W, strain LST8, active compounds read low
[50] = locus YNL020C, strain ARK1, active compounds read low
[51] = locus YNL161W, strain CBK1, active compounds read low
[52] = locus YNL183C, strain NPR1, active compounds read low
[53] = locus YNL207W, strain RIO2, active compounds read low
[54] = locus YNL222W, strain SSU72, active compounds read low
[55] = locus YNL307C, strain MCK1 (second series), active compounds read low
[56] = locus YOL078W, strain AVO1, active compounds read low
[57] = locus YOL136C, strain PFK27, active compounds read low
[58] = locus YOR061W, strain CKA2, active compounds read low
[59] = locus YOR119C, strain RIO1, active compounds read low
[60] = locus YOR231W, strain MKK1, active compounds read low
[61] = locus YOR329C, strain SCD5, active compounds read low
[62] = locus YPL031C, strain PHO85, active compounds read low
[63] = locus YPL153C, strain RAD53, active compounds read low
[64] = locus YPL204W, strain HRR25, active compounds read low
[65] = locus YPL209C, strain IPL1, active compounds read low
[66] = locus YPL256C, strain CLN2, active compounds read low
[67] = locus YPR025C, strain CCL1, active compounds read low
[68] = locus YPR106W, strain ISR1, active compounds read low
[69] = locus YPR111W, strain DBF20, active compounds read low
[70] = strain NNK1, active compounds read low
[71] = strain TSCII, active compounds read low

Measured: normalized growth

N/C(=N/OC(=O)c1ccc([N+](=O)[O-])cc1)c1c(Cl)cccc1Cl
active: [25] 0.465 | [26] 0.268 | [29] 0.449 | [31] 0.418 | [35] 0.598 | [42] 0.661 | [55] 0.613 | [60] 0.57 | [66] 0.733
inactive: [1] 0.939 | [2] 0.946 | [3] 0.949 | [4] 0.941 | [5] 0.967 | [6] 0.958 | [7] 0.948 | [8] 0.975 | [9] 0.952 | [10] 0.938 | [11] 0.91 | [12] 0.955 | [13] 0.94 | [14] 0.944 | [15] 0.764 | [16] 0.936 | [17] 0.805 | [18] 0.935 | [19] 0.953 | [20] 0.95 | [21] 0.825 | [22] 0.942 | [23] 0.848 | [24] 0.71 | [27] 0.536 | [28] 0.872 | [30] 0.94 | [32] 0.973 | [33] 0.863 | [34] 0.942 | [36] 0.642 | [37] 1.02 | [38] 0.924 | [39] 0.911 | [40] 0.935 | [41] 0.758 | [43] 0.898 | [44] 0.69 | [45] 0.883 | [46] 0.941 | [47] 0.905 | [48] 0.921 | [49] 0.958 | [50] 0.881 | [51] 0.954 | [52] 0.578 | [53] 0.915 | [54] 0.954 | [56] 0.938 | [57] 0.936 | [58] 0.919 | [59] 0.746 | [61] 0.954 | [62] 0.7 | [63] 0.693 | [64] 0.671 | [65] 0.955 | [67] 0.955 | [68] 0.984 | [69] 0.979 | [70] 0.982 | [71] 0.942

NC(=NS(=O)(=O)c1cc(Cl)c(Oc2ccc([N+](=O)[O-])cc2Cl)c(Cl)c1)c1cccnc1
inactive: locus YAL013W, strain DEP1, active compounds read low 1 | locus YBR229C, strain ROT2, active compounds read low 0.993 | [8] 0.976 | locus YDR150W, strain NUM1, active compounds read low 0.948 | locus YEL061C, strain CIN8, active compounds read low 1.01 | locus YGR078C, strain PAC10, active compounds read low 1 | [26] 0.924 | locus YHR087W, strain rtc3, active compounds read low 1.01 | locus YJR043C, strain POL32, active compounds read low 1 | locus YJR075W, strain HOC1, active compounds read low 0.992 | locus YLR039C, strain RIC1, active compounds read low 1.09 | locus YLR058C, strain SHM2 (second series), active compounds read low 1.01 | locus YLR085C, strain ARP6, active compounds read low 1.05 | locus YLR262C, strain YPT6, active compounds read low 1.09 | locus YML094W, strain GIM5, active compounds read low 1.01 | locus YMR219W, strain ESC1, active compounds read low 0.997 | locus YMR263W, strain SAP30, active compounds read low 0.95 | locus YNL128W, strain TEP1, active compounds read low 1.02 | locus YNL153C, strain GIM3, active compounds read low 0.992 | locus YNL298W, strain CLA4 (second series), active compounds read low 1.02 | locus YNL322C, strain KRE1, active compounds read low 1.01 | locus YNR030W, strain Alg12, active compounds read low 1.01 | locus YPL055C, strain LGE1, active compounds read low 0.912 | locus YPL241C, strain CIN2, active compounds read low 1.01 | locus YPR135W, strain CTF4, active compounds read low 0.96

N/C(=N/OC(=O)c1cnn(-c2ccc([N+](=O)[O-])cc2)c1C(F)(F)F)c1ccc(Cl)cc1
inactive: [1] 0.985 | [2] 0.972 | [3] 0.964 | [4] 0.971 | [5] 0.974 | [6] 0.984 | [7] 0.985 | [8] 0.992 | [9] 0.975 | [10] 0.974 | [11] 0.937 | [12] 0.983 | [13] 0.97 | [14] 0.982 | [15] 0.944 | [16] 0.96 | [17] 0.82 | [18] 0.982 | [19] 0.973 | [20] 0.98 | [21] 0.974 | [22] 0.979 | [23] 0.916 | [24] 1.06 | [25] 0.964 | [26] 1.01 | [27] 1.04 | [28] 1.07 | [29] 0.699 | [30] 0.979 | [31] 1.04 | [32] 0.98 | [33] 0.973 | [34] 0.976 | [35] 0.955 | [36] 1.01 | [37] 0.993 | [38] 0.972 | [39] 0.983 | [40] 0.982 | [41] 1.04 | [42] 0.98 | [43] 0.881 | [44] 0.74 | [45] 0.92 | [46] 0.981 | [47] 0.886 | [48] 0.981 | [49] 0.99 | [50] 0.989 | [51] 0.979 | [52] 1.01 | [53] 0.98 | [54] 0.969 | [55] 0.987 | [56] 0.969 | [57] 0.979 | [58] 0.912 | [59] 1.06 | [60] 0.961 | [61] 0.985 | [62] 0.974 | [63] 0.976 | [64] 1.01 | [65] 0.978 | [66] 0.961 | [67] 0.973 | [68] 0.993 | [69] 0.976 | [70] 0.995 | [71] 0.989

O=C(OCc1ccccc1Br)c1cc([N+](=O)[O-])cc([N+](=O)[O-])c1
inactive: [1] 0.973 | [2] 0.986 | [3] 0.969 | [4] 0.98 | [5] 0.988 | [6] 0.984 | [7] 0.981 | [8] 0.985 | [9] 0.969 | [10] 0.961 | [11] 0.846 | [12] 0.984 | [13] 0.965 | [14] 0.981 | [15] 0.841 | [16] 0.84 | [17] 0.888 | [18] 0.983 | [19] 0.975 | [20] 0.977 | [21] 0.905 | [22] 0.974 | [23] 0.868 | [24] 0.871 | [25] 0.757 | [26] 0.92 | [27] 0.96 | [28] 0.923 | [29] 0.83 | [30] 0.976 | [31] 0.92 | [32] 0.944 | [33] 0.825 | [34] 0.973 | [35] 0.781 | [36] 0.885 | [37] 0.922 | [38] 0.876 | [39] 0.88 | [40] 0.974 | [41] 0.939 | [42] 0.892 | [43] 0.887 | [44] 0.857 | [45] 0.825 | [46] 0.967 | [47] 0.842 | [48] 0.988 | [49] 0.974 | [50] 0.869 | [51] 0.988 | [52] 0.947 | [53] 0.966 | [54] 0.989 | [55] 0.877 | [56] 0.978 | [57] 0.867 | [58] 0.809 | [59] 0.952 | [60] 0.937 | [61] 0.973 | [62] 0.876 | [63] 0.866 | [64] 0.86 | [65] 0.984 | [67] 0.982 | [68] 0.976 | [69] 0.973 | [70] 0.977 | [71] 0.976
